Measured values: PubChem BioAssay AID1159580 (chemical genetic matrix, 2015)
Several values for one entry are separate records, joined by “and”; a condition that tells them apart may be missing. Equal values may be shown once. Among all 5,500 compounds or so, about 2,000 (36%) were called active. Roughly 18% stayed inconclusive and do not appear here. No stated cut-off is given here; in the data, active means normalized growth mostly below about 0.91 (no sharp cut-off); inconclusive means no clear call, values can overlap the other calls; inactive means mostly above about 0.92. This is one part of the list.

Assay: chemical genetic growth profiling, strain panel (AID 1159580);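 further: tested at 20 µM; growth read once vehicle control cultures reached saturation at 30 °C; 1 = growth at the plate median or of vehicle wells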
Conditions: S. cerevisiae deletion strains, growth OD

Measured: normalized growth

O=C(CCCN1CCC(O)(c2ccc(Cl)cc2)CC1)c1ccc(F)cc1
0.794 (active) and 0.973 (inactive): locus YHR030C, strain SLT2, stronger effect = lower value
0.332 (active) and 0.99 (inactive): locus YJL095W, strain BCK1, stronger effect = lower value
inactive: locus YAL030W, strain snc1, stronger effect = lower value 0.991 | locus YAL040C, strain CLN3, stronger effect = lower value 1.02 | locus YBL061C, strain skt5, stronger effect = lower value 0.951 | locus YBR023C, strain chs3, stronger effect = lower value 0.919 | locus YBR171W, strain sec66, stronger effect = lower value 1.03 | locus YBR229C, strain ROT2, stronger effect = lower value 0.981 | locus YCL011C, strain gbp2, stronger effect = lower value 0.948 | locus YCL029C, strain bik1, stronger effect = lower value 0.945 | locus YCL061C, strain MRC1 (second series), stronger effect = lower value 0.979 | locus YCL061C, strain MRC1, stronger effect = lower value 1.01 | locus YCL069W, strain vba3, stronger effect = lower value 0.985 | locus YCR088W, strain abp1, stronger effect = lower value 1.03 | locus YDL005C, strain med2, stronger effect = lower value 1.03 | locus YDL040C, strain nat1, stronger effect = lower value 1.02 | locus YDL101C, strain DUN1, stronger effect = lower value 0.921 | locus YDL185W, strain tfp1, stronger effect = lower value 1.01 | locus YDR001C, strain nth1, stronger effect = lower value 1.04 | locus YDR137W, strain rgp1, stronger effect = lower value 1.04 | locus YDR150W, strain NUM1, stronger effect = lower value 0.949 | locus YDR159W, strain sac3, stronger effect = lower value 1.02 | locus YDR297W, strain sur2, stronger effect = lower value 0.972 | locus YDR334W, strain swr1, stronger effect = lower value 1.04 | locus YDR335W, strain msn5, stronger effect = lower value 0.984 | locus YDR363W, strain ESC2, stronger effect = lower value 0.886 | locus YEL037C, strain rad23, stronger effect = lower value 0.998 | locus YEL061C, strain CIN8 (second series), stronger effect = lower value 1.02 | locus YER002W, strain NOP16, stronger effect = lower value 1.01 | locus YER015W, strain faa2, stronger effect = lower value 0.987 | locus YER016W, strain bim1, stronger effect = lower value 0.943 | locus YER110C, stronger effect = lower value 0.977 | locus YER111C, strain swi4, stronger effect = lower value 1.02 | locus YER155C, strain BEM2, stronger effect = lower value 1.01 | locus YGL078C, strain dbp3, stronger effect = lower value 0.978 | locus YGL167C, strain pmr1, stronger effect = lower value 0.963 | locus YGL173C, strain kem1, stronger effect = lower value 0.951 | locus YGL227W, strain vid30, stronger effect = lower value 1.05 | locus YGL240W, strain doc1, stronger effect = lower value 0.979 | locus YGR078C, strain PAC10, stronger effect = lower value 0.855 and 0.989 | locus YHR079C, strain IRE1 (second series), stronger effect = lower value 0.928 | locus YHR079C, strain IRE1, stronger effect = lower value 0.979 | locus YHR094C, strain hxt1, stronger effect = lower value 1.03 | locus YHR129C, strain ARP1, stronger effect = lower value 0.926 | locus YHR200W, strain rpn10, stronger effect = lower value 0.98 | locus YIL073C, strain SPO22, stronger effect = lower value 1.25 | locus YIL125W, strain kgd1, stronger effect = lower value 1.02 | locus YIR030C, strain dcg1, stronger effect = lower value 0.979 | locus YJL092W, strain hpr5, stronger effect = lower value 0.986 | locus YJL115W, strain asf1, stronger effect = lower value 1.01 | locus YJL134W, strain LCB3, stronger effect = lower value 0.988 | locus YJL154C, strain vps35, stronger effect = lower value 1.03 | locus YJL166W, strain qcr8, stronger effect = lower value 0.912 | locus YJL168C, strain set2, stronger effect = lower value 0.995 | locus YJL187C, strain SWE1, stronger effect = lower value 0.989
active: locus YAL013W, strain DEP1, stronger effect = lower value 0.797 | locus YAL021C, strain ccr4, stronger effect = lower value 0.903 | locus YAL026C, strain drs2, stronger effect = lower value 0.0861 | locus YBR009C, strain hhf1, stronger effect = lower value 0.889 | locus YBR021W, strain FUR4, stronger effect = lower value 0.535 | locus YBR231C, strain swc5, stronger effect = lower value 0.815 | locus YBR279W, strain paf1, stronger effect = lower value 0.918 | locus YCL016C, strain dcc1, stronger effect = lower value 0.902 | locus YDL035C, strain GPR1, stronger effect = lower value 0.803 | locus YDL074C, strain BRE1, stronger effect = lower value 0.739 | locus YDL192W, strain arf1, stronger effect = lower value 0.751 | locus YDR069C, strain doa4, stronger effect = lower value 0.837 | locus YDR101C, strain arx1, stronger effect = lower value 0.904 | locus YDR162C, strain NBP2, stronger effect = lower value 0.747 | locus YDR195W, strain ref2 1.46 [resistant] | locus YDR318W, strain mcm21, stronger effect = lower value 0.838 | locus YDR388W, stronger effect = lower value 0.413 | locus YDR392W, strain spt3, stronger effect = lower value 0.281 | locus YDR502C, strain sam2, stronger effect = lower value 0.814 | locus YEL003W, strain gim4, stronger effect = lower value 0.909 | locus YEL061C, strain CIN8, stronger effect = lower value 0.923 | locus YER155C, strain BEM2 (second series), stronger effect = lower value 0.42 | locus YER167W, strain BCK2, stronger effect = lower value 0.839 | locus YFR010W, strain ubp6, stronger effect = lower value 0.867 | locus YGL086W, strain mad1, stronger effect = lower value 0.837 | locus YGL248W, strain PDE1, stronger effect = lower value 0.661 | locus YGL253W, strain hxk2, stronger effect = lower value 0.859 | locus YGR135W, strain pre9, stronger effect = lower value 0.73 | locus YGR229C, strain SMI1, stronger effect = lower value 0.324 | locus YGR252W, strain gcn5, stronger effect = lower value 0.368 | locus YHR013C, strain ard1, stronger effect = lower value 0.807 | locus YHR027C, strain rpn1, stronger effect = lower value 0.899 | locus YHR142W, strain chs7, stronger effect = lower value 0.85 | locus YIL066C, strain RNR3, stronger effect = lower value 0.846 | locus YJL095W, strain BCK1 (second series), stronger effect = lower value 0.899 | locus YJL129C, strain trk1, stronger effect = lower value 0.717 | locus YJL164C, strain tpk1, stronger effect = lower value 0.907 | locus YJL187C, strain SWE1 (second series), stronger effect = lower value 0.792
